# Reference: the supplement of paper PMC10849652
# Of roughly 8,800 targets only a part is listed; those with a hit were picked by preference. About 0.5% of all pairs of compound and target were hits. A number with no mark means an inactive call.
# Legend:
# Assay in all cases: log2 fold change, soluble protein after heating vs DMSO (PISA); higher = thermal stabilisation; K562 lysate, 10 uM; active = over 0.2 and 3.5 SD of the protein, either way, in both replicates (recomputed)
# lapatinib = compound: CS(=O)(=O)CCNCc1ccc(-c2ccc3ncnc(Nc4ccc(OCc5cccc(F)c5)c(Cl)c4)c3c2)o1 [lapatinib]
# Method in brief: (§1)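 Log-two fold change in thermal stability relative to solvent controls is reported from duplicates. For each sample, crude K562 extract from dounce-homogenised pellets in PBS pH 7.4 with 1 mM MgCl2, at 1 mg/mL protein, was treated with 10 μM compound for 30 min. Aliquots heated for 3 min across 48°C-58°C were pooled, brought to 0.5% NP-40 at 4°C and cleared at 21,000xg for 90 min. The supernatant was quantified by TMTpro 16plex LC-MS/MS with channel sums equalised.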
# pictilisib = compound: CS(=O)(=O)N1CCN(Cc2cc3nc(-c4cccc5[nH]ncc45)nc(N4CCOCC4)c3s2)CC1 [pictilisib]
# Method in brief: as §1
# crizotinib = compound: C[C@@H](Oc1cc(-c2cnn(C3CCNCC3)c2)cnc1N)c1c(Cl)ccc(F)c1Cl [crizotinib]
# Method in brief: as §1
# [1] = compound: C[C@H](C1=CC=C(C=C1)C(=O)NC2=C3C=CNC3=NC=C2)N
# Method in brief: as §1
# duvelisib = compound: C[C@H](Nc1ncnc2nc[nH]c12)c1cc2cccc(Cl)c2c(=O)n1-c1ccccc1 [duvelisib]
# Method in brief: as §1
# gandotinib = compound: Cc1cc(Nc2cc(CN3CCOCC3)c3nc(C)c(Cc4ccc(Cl)cc4F)n3n2)n[nH]1 [gandotinib]
# Method in brief: as §1
# tozasertib = compound: Cc1cc(Nc2cc(N3CCN(C)CC3)nc(Sc3ccc(NC(=O)C4CC4)cc3)n2)n[nH]1 [tozasertib]
# Method in brief: as §1
# doramapimod = compound: Cc1ccc(-n2nc(C(C)(C)C)cc2NC(=O)Nc2ccc(OCCN3CCOCC3)c3ccccc23)cc1 [doramapimod]
# Method in brief: as §1
# bafetinib = compound: Cc1ccc(NC(=O)c2ccc(CN3CC[C@H](N(C)C)C3)c(C(F)(F)F)c2)cc1Nc1nccc(-c2cncnc2)n1 [bafetinib]
# Method in brief: as §1
# [2] = compound: Cc1cccc(CC(=O)N2CCc3c2ccc(-c2cn(C)c4ncnc(N)c24)c3F)n1
# Method in brief: as §1
# nilotinib = compound: Cc1cn(-c2cc(NC(=O)c3ccc(C)c(Nc4nccc(-c5cccnc5)n4)c3)cc(C(F)(F)F)c2)cn1 [nilotinib]
# Method in brief: as §1
# [3] = compound: Cc1nc(Nc2n[nH]c3c2CN(C(=O)N[C@H](CN(C)C)c2ccccc2)C3(C)C)c2sccc2n1
# Method in brief: as §1
# dasatinib = compound: Cc1nc(Nc2ncc(C(=O)Nc3c(C)cccc3Cl)s2)cc(N2CCN(CCO)CC2)n1 [dasatinib]
# Method in brief: as §1
# [4] = compound: Cc1ncc(-c2ccnc(Nc3ccc(S(C)(=O)=O)cc3)n2)n1C(C)C
# Method in brief: as §1
# [5] = compound: Cn1cc(-c2ccc3c(c2)CCN3C(=O)Cc2cccc(C(F)(F)F)c2)c2c(N)ncnc21
# Method in brief: as §1
# quisinostat = compound: Cn1cc(CNCC2CCN(c3ncc(C(=O)NO)cn3)CC2)c2ccccc21 [quisinostat]
# Method in brief: as §1
# tipifarnib = compound: Cn1cncc1[C@@](N)(c1ccc(Cl)cc1)c1ccc2c(c1)c(-c1cccc(Cl)c1)cc(=O)n2C [tipifarnib]
# Method in brief: as §1
# [6] = compound: NC(=O)Nc1cc(-c2cccc(F)c2)sc1C(=O)N[C@H]1CCCNC1
# Method in brief: as §1
# [7] = compound: NC(=O)c1cnc(N[C@@H]2CCCC[C@@H]2N)nc1Nc1cccc(-n2nccn2)c1
# Method in brief: as §1
# [8] = compound: NC1(c2ccc(-c3nc4ccn5c(=O)[nH]nc5c4cc3-c3ccccc3)cc2)CCC1
# Method in brief: as §1
# Sequence of UniProt P04004 (P04004 whole entry, looked up): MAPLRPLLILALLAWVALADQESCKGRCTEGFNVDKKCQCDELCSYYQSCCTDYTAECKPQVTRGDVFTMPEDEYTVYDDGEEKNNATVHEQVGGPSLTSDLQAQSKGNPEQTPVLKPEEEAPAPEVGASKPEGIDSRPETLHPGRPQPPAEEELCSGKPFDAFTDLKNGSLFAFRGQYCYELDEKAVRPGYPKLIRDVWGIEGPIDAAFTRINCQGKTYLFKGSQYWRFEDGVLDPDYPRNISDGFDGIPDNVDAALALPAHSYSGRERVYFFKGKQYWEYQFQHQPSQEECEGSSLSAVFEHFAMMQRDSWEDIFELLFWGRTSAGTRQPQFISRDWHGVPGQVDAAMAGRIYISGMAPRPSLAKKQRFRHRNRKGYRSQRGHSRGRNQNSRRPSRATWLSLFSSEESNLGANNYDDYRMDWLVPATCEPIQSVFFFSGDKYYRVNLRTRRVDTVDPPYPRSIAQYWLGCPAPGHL
# Sequence of UniProt Q86T24 (Q86T24 whole entry, looked up): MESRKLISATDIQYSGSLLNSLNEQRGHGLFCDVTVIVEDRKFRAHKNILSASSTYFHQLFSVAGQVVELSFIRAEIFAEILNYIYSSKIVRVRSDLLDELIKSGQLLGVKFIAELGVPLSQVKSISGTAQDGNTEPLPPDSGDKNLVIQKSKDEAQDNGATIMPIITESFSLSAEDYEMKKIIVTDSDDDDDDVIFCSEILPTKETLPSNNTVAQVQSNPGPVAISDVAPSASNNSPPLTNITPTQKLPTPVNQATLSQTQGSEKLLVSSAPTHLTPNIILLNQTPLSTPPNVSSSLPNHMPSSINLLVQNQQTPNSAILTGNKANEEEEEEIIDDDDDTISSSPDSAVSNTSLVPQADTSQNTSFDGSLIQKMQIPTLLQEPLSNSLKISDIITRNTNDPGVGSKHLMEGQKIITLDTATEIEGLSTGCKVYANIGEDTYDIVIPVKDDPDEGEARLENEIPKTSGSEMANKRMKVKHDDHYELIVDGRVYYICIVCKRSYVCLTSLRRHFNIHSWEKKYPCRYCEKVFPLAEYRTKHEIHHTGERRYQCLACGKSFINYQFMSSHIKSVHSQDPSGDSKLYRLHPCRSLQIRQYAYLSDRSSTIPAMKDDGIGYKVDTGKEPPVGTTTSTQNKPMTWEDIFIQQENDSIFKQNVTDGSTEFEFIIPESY
# Sequence of UniProt A4D1P6 (A4D1P6 whole entry, looked up): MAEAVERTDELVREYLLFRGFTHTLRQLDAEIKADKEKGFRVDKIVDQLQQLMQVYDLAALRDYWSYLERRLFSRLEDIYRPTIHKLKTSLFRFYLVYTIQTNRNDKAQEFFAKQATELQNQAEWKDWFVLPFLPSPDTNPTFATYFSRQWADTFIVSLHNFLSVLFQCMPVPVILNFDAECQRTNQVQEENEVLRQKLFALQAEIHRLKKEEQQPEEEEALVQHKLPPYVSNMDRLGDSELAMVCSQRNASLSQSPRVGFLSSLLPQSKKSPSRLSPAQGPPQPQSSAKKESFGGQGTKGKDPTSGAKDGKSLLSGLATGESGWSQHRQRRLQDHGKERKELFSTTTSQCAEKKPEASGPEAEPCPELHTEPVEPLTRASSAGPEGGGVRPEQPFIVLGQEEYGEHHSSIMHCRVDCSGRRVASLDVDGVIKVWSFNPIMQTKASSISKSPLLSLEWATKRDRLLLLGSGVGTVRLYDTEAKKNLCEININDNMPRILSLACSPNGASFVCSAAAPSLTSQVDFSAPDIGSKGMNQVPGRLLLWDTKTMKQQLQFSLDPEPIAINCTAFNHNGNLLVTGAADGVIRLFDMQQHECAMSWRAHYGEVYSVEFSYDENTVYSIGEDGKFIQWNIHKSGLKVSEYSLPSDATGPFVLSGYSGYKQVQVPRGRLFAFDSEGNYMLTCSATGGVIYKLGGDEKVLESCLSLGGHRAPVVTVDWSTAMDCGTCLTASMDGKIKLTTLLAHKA
# Sequence of UniProt Q86WB0 (Q86WB0 whole entry, looked up): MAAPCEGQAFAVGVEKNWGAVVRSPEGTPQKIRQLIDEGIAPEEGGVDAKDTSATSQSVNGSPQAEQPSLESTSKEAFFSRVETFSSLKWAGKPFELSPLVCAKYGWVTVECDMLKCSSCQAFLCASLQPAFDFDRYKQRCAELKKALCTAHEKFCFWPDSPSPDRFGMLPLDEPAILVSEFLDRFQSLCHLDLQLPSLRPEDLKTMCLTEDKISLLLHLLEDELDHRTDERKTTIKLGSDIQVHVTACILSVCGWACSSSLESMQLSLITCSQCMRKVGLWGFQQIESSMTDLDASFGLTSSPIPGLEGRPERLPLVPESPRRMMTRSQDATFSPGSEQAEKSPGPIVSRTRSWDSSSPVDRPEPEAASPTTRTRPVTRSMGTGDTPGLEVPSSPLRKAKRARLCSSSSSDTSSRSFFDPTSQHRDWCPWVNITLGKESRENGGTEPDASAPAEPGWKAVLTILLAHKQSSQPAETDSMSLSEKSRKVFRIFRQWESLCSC
# Sequence of UniProt P26640 (P26640 whole entry, looked up): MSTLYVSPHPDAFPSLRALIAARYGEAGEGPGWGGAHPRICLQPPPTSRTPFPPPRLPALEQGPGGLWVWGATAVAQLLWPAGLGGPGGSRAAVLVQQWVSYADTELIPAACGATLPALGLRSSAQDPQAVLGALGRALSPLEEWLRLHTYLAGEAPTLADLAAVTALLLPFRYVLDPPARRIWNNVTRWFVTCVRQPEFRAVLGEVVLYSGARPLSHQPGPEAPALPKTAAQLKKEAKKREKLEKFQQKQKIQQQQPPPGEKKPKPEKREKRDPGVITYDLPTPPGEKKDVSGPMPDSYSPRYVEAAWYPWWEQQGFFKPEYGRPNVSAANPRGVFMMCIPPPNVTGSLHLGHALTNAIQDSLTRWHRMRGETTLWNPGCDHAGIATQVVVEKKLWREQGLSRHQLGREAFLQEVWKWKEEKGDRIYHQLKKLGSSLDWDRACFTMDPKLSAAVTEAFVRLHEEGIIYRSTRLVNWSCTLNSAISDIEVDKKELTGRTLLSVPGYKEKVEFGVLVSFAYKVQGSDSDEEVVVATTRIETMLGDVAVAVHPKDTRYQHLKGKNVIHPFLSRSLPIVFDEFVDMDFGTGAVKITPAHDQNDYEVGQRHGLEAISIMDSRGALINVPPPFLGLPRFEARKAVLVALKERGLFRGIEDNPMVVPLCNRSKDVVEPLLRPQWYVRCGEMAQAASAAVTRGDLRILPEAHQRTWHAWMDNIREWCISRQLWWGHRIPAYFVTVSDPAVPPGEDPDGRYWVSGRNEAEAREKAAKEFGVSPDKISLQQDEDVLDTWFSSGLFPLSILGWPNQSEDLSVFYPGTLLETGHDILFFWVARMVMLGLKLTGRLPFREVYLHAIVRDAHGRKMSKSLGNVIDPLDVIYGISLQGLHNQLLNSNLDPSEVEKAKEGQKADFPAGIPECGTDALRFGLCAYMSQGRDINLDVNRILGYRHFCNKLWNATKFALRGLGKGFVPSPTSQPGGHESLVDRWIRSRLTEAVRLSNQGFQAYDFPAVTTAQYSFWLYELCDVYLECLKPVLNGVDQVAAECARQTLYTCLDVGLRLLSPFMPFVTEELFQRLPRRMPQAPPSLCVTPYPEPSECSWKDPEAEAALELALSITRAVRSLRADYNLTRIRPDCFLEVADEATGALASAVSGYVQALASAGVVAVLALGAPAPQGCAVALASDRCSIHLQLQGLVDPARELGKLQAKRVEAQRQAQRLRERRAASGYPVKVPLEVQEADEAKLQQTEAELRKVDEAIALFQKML
# Sequence of UniProt Q9NUE0 (Q9NUE0 whole entry, looked up): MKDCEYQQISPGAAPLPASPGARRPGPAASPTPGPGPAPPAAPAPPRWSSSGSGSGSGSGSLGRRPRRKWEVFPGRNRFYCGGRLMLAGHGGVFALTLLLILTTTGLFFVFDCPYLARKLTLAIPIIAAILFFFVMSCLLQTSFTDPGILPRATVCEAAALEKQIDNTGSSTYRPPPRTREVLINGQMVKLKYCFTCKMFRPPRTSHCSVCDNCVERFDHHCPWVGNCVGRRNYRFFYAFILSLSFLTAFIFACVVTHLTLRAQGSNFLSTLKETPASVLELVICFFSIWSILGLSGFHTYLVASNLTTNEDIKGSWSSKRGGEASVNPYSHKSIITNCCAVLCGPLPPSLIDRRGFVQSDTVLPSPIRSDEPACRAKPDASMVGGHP
# Sequence of UniProt P27348 (P27348 whole entry, looked up): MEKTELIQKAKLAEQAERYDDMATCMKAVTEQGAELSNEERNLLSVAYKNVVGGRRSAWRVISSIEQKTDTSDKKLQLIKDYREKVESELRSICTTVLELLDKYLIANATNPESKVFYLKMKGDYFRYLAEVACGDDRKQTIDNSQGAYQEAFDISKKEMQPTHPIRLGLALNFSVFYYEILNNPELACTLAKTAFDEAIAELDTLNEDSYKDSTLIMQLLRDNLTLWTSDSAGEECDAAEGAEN
# Sequence of UniProt Q96AX1 (Q96AX1 whole entry, looked up): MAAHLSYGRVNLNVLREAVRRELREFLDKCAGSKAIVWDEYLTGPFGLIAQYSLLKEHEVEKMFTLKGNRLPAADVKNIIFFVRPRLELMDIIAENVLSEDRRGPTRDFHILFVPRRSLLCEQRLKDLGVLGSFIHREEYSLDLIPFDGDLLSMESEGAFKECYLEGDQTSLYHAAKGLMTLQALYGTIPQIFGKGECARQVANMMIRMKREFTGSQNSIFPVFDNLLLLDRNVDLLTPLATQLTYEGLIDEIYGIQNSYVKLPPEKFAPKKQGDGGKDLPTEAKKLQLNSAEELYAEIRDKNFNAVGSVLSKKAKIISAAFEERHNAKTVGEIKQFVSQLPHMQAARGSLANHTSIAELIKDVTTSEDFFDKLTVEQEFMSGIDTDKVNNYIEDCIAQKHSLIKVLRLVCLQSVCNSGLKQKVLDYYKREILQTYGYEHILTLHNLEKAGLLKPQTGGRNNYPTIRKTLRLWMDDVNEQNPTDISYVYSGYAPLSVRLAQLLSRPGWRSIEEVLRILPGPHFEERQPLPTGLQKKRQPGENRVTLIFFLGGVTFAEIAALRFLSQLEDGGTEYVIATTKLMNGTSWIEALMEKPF
# Sequence of UniProt Q9BRT2 (Q9BRT2 whole entry, looked up): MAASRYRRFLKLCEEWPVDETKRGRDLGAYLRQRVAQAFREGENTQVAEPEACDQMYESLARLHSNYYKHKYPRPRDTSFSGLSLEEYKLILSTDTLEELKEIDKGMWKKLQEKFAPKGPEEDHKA
Target,log2 fold change (lapatinib),log2 fold change (pictilisib),log2 fold change (crizotinib),log2 fold change [1],log2 fold change (duvelisib),log2 fold change (gandotinib),log2 fold change (tozasertib),log2 fold change (doramapimod),log2 fold change (bafetinib),log2 fold change [2],log2 fold change (nilotinib),log2 fold change [3],log2 fold change (dasatinib),log2 fold change [4],log2 fold change [5],log2 fold change (quisinostat),log2 fold change (tipifarnib),log2 fold change [6],log2 fold change [7],log2 fold change [8]
VARS (UniProt P26640),-0.017,-0.027,-0.068,-0.004,0.002,-0.092,-0.021,0.022,-0.012,0.029,-0.012,-0.004,-0.072,0,0.06,-0.021,0.012,0.045,0.001,-0.028
ZFYVE19 (UniProt Q96K21),0.042,0.017,0.007,-0.125,-0.005,0.085,0.046,-0.029,0,0.149,0.014,-0.001,0.007,0.053,-0.041,-0.01,0.006,-0.003,0.014,0.003
YWHAQ (UniProt P27348),0.001,0.038,0.07,0.466 (active),-0.012,-0.089,-0.024,-0.043,-0.043,-0.095,-0.008,-0.005,0.04,0.037,0.011,0.095,0.019,-0.023,-0.035,0.014
VTN (UniProt P04004),-0.057,0.026,0.019,-0.384 (active),0.018,0.164,-0.006,-0.023,-0.054,0.148,0.04,0.064,0.019,-0.102,0,0.022,-0.092,0.006,-0.063,-0.03
UQCRC2 (UniProt P22695),-0.04,-0.008,0.019,-0.011,0.001,-0.004,-0.025,-0.027,-0.05,-0.007,0.034,-0.028,0,0.004,-0.043,0.007,-0.011,0.02,-0.008,0.011
USP48 isoform 8 (UniProt Q86UV5),-0.01,-0.001,-0.022,-0.006,-0.001,-0.044,0.008,0.024,-0.027,0.034,0.018,0.008,0.001,0,0.015,-0.04,-0.011,0.008,-0.001,-0.024
ZC3H11A (UniProt O75152),-0.09,-0.046,-0.071,0.222,0.013,-0.12,0.016,0.013,-0.113,-0.134,-0.021,-0.006,-0.021,0.041,-0.022,-0.094,-0.007,0,0.004,0.035
WDR91 (UniProt A4D1P6),-0.003,-0.012,-0.009,-0.001,0.002,0.048,0,0.038,-0.05,0.052,-0.051,-0.025,-0.039,-0.01,0.056,0.005,0.014,-0.009,-0.004,0.011
XPNPEP1 isoform 3 (UniProt Q9NQW7),-0.017,-0.02,-0.008,0.001,0.049,0.002,-0.024,-0.003,-0.021,0.018,0.022,0.016,-0.049,-0.004,0.014,0.024,0.011,0.007,-0.005,-0.023
ZBTB33 (UniProt Q86T24),0.047,0.149,-0.111,-0.165,-0.041,0.028,0.048,0.022,0.046,0.048,-0.009,0.084,-0.06,-0.052,0.029,-0.08,-0.083,0.133,0,-0.035
ZC3HC1 (UniProt Q86WB0),0.042,0.001,0.023,0.222 (active),0.013,-0.082,-0.036,0.025,-0.019,-0.094,-0.013,-0.005,0.029,0.007,-0.009,-0.033,-0.03,0.025,0.017,0.024
VRK2 (UniProt Q86Y07),0.03,0.002,-0.069,0.353 (active),-0.016,-0.04,-0.026,-0.063,-0.03,0.03,0.048,0.219,0.185,0.017,0.17,-0.044,-0.018,0.026,-0.003,-0.006
VPS33A (UniProt Q96AX1),0,-0.005,-0.025,-0.03,0.039,-0.043,0.01,0,0.014,0.036,-0.007,-0.004,-0.007,-0.027,0.045,-0.018,-0.006,0.041,0.021,-0.034
UQCC2 (UniProt Q9BRT2),0.007,0.009,0.036,0.158,0.026,-0.091,-0.015,0.014,0.001,-0.093,-0.018,-0.006,0.002,0.012,-0.001,0,0.058,-0.076,-0.005,0.018
ZDHHC18 (UniProt Q9NUE0),0.029,0.078,-0.023,-0.017,0.013,-0.149,-0.061,0.054,-0.068,-0.11,0.067,-0.329,0.176,-0.047,-0.158,-0.008,0.177,0.008,0.059,0.067
